CYP2C9 act: human CYP2C9 activators, primary screen, biochemical, luminescence. Cytochrome P450 2C9 (Homo sapiens), P11712. recombinant CYP2C9, luciferin-H conversion; stronger effect = higher value; factor 1 = untreated enzyme, 0 = blocked. activation factor at 5 µM. hit rate 1.4% among 96,000;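 active means activation factor of 2 or more for CYP2C9 at a 5 µM dose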;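 further: 0 = sulfaphenazole-blocked wells and 1 = vehicle-only wells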
CYP2C19 inhib: blockers of cytochrome P450 2C19 activity – biochemical, luminescence, ADME assay, primary screen; P33261; hit rate 21% among 96,000; CYP2C19 Supersomes, luciferin-H EGE luminescence, 30 min; AID 778, 2007; inhibition, % at 5 µM;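 active means CYP2C19 inhibition above a set limit at 5 µM in the primary screen, cut at about 50% in these data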;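 further: plate controls were negative control wells for no effect and 2.5 mM tranylcypromine positive control for full effect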
CYP2C9 inhib: blockers of cytochrome P450 2C9 activity – biochemical, luminescence, ADME assay, primary screen; P11712; CYP2C9 Supersomes, luciferin-H conversion; inhibition, % at 5 µM; hit rate 20% among 96,000; AID 777, 2007;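 active means blocking of liver enzyme CYP2C9 beyond about 50% at 5 µM, limit read from the data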
CYP2C19 act: human CYP2C19 activators, primary screen, biochemical, luminescence | recombinant CYP2C19, luciferin-H EGE luminescence; stronger effect = higher value; 0 = fully inhibited enzyme, 1 = untreated enzyme | activation factor at 5 µM | Cytochrome P450 2C19 (Homo sapiens), P33261 | 96,000 tested, under 10 active;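 active means activation factor of at least 2 at 5 µM in the primary screen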;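 further: 0 = wells with 2.5 mM tranylcypromine and 1 = vehicle-only wells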
Pyk2 oligo antag: antagonists of Pyk2 self-association, primary screen, Q293 cells, FERM NanoBiT luminescence, HTS | Protein-tyrosine kinase 2-beta (Homo sapiens), Q14289 | hit rate 0.83% among 99,000 | z-score (the deposit names both 25 µM and 10 µM) | AID 1347419, 2020 | stronger effect = lower value;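 active means Z-score of -3 or lower, scaled per plate to the spread of control and sample wells; inactive means z-score above -3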;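 further: negative z-score means lost luminescence so less FERM oligomerization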
Target sequence (Q14289 whole entry, looked up): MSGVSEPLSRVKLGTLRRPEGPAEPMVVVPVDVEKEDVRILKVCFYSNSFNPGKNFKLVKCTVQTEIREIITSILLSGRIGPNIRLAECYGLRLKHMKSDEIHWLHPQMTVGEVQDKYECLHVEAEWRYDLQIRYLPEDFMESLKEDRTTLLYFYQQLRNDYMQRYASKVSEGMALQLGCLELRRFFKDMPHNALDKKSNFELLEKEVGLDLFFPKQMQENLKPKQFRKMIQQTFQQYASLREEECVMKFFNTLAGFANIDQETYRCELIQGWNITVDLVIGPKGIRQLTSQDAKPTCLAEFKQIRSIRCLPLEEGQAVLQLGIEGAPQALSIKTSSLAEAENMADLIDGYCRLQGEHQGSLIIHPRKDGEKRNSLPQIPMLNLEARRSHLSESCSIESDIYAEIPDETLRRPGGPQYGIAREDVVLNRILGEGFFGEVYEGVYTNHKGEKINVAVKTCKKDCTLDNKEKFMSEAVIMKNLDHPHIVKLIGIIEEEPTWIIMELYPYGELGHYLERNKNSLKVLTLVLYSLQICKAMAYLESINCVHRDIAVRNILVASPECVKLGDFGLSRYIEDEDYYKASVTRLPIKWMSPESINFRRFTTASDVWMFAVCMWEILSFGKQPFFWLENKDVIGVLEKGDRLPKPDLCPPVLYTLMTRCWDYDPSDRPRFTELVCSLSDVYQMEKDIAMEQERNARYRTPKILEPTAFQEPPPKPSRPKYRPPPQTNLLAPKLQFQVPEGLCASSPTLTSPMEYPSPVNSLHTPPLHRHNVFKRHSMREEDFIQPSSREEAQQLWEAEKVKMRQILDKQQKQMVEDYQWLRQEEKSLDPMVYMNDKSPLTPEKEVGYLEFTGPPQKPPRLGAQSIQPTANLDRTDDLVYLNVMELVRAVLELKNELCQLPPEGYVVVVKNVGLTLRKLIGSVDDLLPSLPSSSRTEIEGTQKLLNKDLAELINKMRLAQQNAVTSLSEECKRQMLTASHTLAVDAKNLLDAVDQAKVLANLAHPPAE
Starred values were filed as active, the others as inactive; nt = not tested or not shown. Compounds with a hit are over-represented: about 28% of the library has one in this group of screens.

SMILES	CYP2C9 act	CYP2C19 inhib	CYP2C9 inhib	CYP2C19 act	Pyk2 oligo antag
Cc1ccc2nc(-c3ccccn3)cc(C(=O)N3CCN(c4ncccn4)CC3)c2c1	0.5	20	54*	0.8	-0.54
CCCNS(=O)(=O)c1cccc(C(=O)NC2CCCc3ccccc32)c1 (stereo unspecified)	0.1	78*	89*	0.2	-0.07
CCSc1nnc(NC(=O)CSc2nc(C)cc(C)n2)s1	0.6	61*	39	0.4	0.05
O=C(Nc1cccc2ncccc12)C12CC3CC(CC(C3)C1)C2	1.2	-1	-24	1	1.2
O=C(CCCOc1ccccc1)Nc1nccs1	0.5	86*	51*	0.1	-0.2
Cc1cc(SCC(N)=O)nc(SCC(=O)c2ccccc2)n1	1	20	4	0.8	0.12
CCOc1ccccc1C(=O)Nc1cc(Cl)ccc1O	1.3	-9	-27	1.1	-3.7*
O=C(COc1ccc(Cl)cc1Cl)NCCCCc1ccccc1	0.8	46	19	0.5	1.5
CC(C)CCNC(=S)Nc1ccc(F)cc1	nt	nt	nt	nt	1.5
CCN(CC)c1ccc(-c2nc3cnccc3n2C)cc1	0.1	90*	92*	0.1	0.12
NC(=O)/C(=C\c1ccccc1)NC(=O)/C=C/c1ccccc1	nt	nt	nt	nt	1.1
CC(=O)C1=C(O)C(=O)N(CCN2CCOCC2)C1c1ccc(N(C)C)cc1 (stereo unspecified)	nt	nt	nt	nt	-0.57
CC(=O)Nc1ccc(S(=O)(=O)Oc2cccc(N3C(=O)C4CC=CCC4C3=O)c2)cc1 (stereo unspecified)	0.4	43	59*	0.6	-1
CCSc1nnc(NC(=O)CSc2nccn2-c2cccc(C)c2)s1	0.4	33	63*	0.7	-1.2
COC1CCCCC1NS(=O)(=O)c1ccccc1 (stereo unspecified)	0.9	56*	11	0.4	0.06
COc1ccccc1C(=O)Nc1ccc(N2CCN(Cc3ccccc3)CC2)cc1	2.5*	7	-145	0.9	-0.93
CCOc1ccccc1-n1c(SCC(=O)NC(C)CC)nnc1-c1ccoc1C (stereo unspecified)	0.8	-1	16	1	-0.12
CCC(C)NC(=O)c1cc(OC)c(OC)c(OC)c1 (stereo unspecified)	1	2	4	1	0.43
CCc1nc2ccccc2n1CC(=O)N(C(C)CC)C1CCS(=O)(=O)C1 (stereo unspecified)	1.2	-14	-18	1.1	-0.39
CCOc1cc(/C=C2\N=C(C)OC2=O)cc(Br)c1OCCc1ccccc1	0.3	28	70*	0.7	-0.05
Cc1ccc(C=Nc2ccc(N(C)C)cc2)o1	0.6	52*	44	0.5	-0.32
COC(=O)c1cc(-c2c(C)oc3cc(OC)ccc3c2=O)c(C)o1	1	-14	1	1.1	0.82
Cc1cc(C)n(C(=O)CSc2ccc(Cl)cc2)n1	0.8	5	17	0.9	1.3
Cc1ccc(CN2CCN(c3ccccn3)CC2)s1	0.5	90*	50*	0.1	1.5
CCOC(=O)C1C(=O)NC(SCC(=O)OC)=C(C#N)C1c1ccccc1OCC (stereo unspecified)	0.7	68*	27	0.3	0.08
SMILES	CYP2C9 act	CYP2C19 inhib	CYP2C9 inhib	CYP2C19 act	Pyk2 oligo antag
CCN(CC)C(=O)C(=O)N/N=C/c1ccc(Br)cc1	0.8	35	18	0.7	2.1
COc1ccccc1NC(=O)c1ccc(CN(c2cc(Cl)ccc2C)S(=O)(=O)c2ccccc2)cc1	0.8	-4	20	1	0.36
Cc1sc2nc(C(C)C)nc(SCC(=O)N3CCN(C(=O)c4ccco4)CC3)c2c1C	0.1	80*	92*	0.2	0.12
Cc1nc2c([nH]c3ccc(Br)cc32)s1	1.1	2	-10	1	-0.56
O=C(NCC1COc2ccccc2O1)c1ccc(Cl)cc1 (stereo unspecified)	1	74*	1	0.3	1.1
Cc1c(NC(=O)CN2CCN(C(=O)c3ccco3)CC2)c(=O)n(-c2ccccc2)n1C	1.1	-9	-5	1.1	1.1
Cc1cc(C)cc(OCc2nnc(SCC(=O)OC(C)C)o2)c1	1.3	60*	-26	0.4	0.36
O=c1c2ccccc2nc2n1C(CSCc1ccc(Cl)cc1)CS2 (stereo unspecified)	0.7	75*	29	0.2	0.08
C#CC1CN(Cc2ccccc2)CC(C#C)N1C (stereo unspecified)	1	39	0	0.6	-0.04
COc1ccc(N(CC(=O)Nc2nc3ccc(C)cc3s2)S(=O)(=O)c2c(C)nn(C)c2C)cc1	0.5	37	48	0.6	nt
CCn1cc(C(=O)N2CCc3ccccc32)c(=O)c2cc(S(=O)(=O)N3CCCCCC3)ccc21	0.3	29	67*	0.7	-0.28
COc1ccc(C(=O)N2CC3(CC(c4cccc([N+](=O)[O-])c4)=NO3)C[C@H]2C(=O)NCC(N)=O)cc1 (stereo partly specified)	0.9	11	14	0.9	nt
CCOc1ccc(N(CC)S(=O)(=O)c2ccc3c(c2)n(C)c(=O)c(=O)n3C)cc1	0.6	-3	44	1	nt
COc1ccccc1N1CCN(C(=O)Cn2c(=O)[nH]c3ccsc3c2=O)CC1	0.9	14	12	0.9	-0.16
CC(=O)Nc1ccc(NC(=O)CSc2ccc(C)cc2)cc1	0.2	70*	81*	0.3	2.3
CS(=O)(=O)N(CCc1ccccc1)CC(=O)N1CCN(c2ccc(F)cc2)CC1	nt	nt	nt	nt	1.3
CCCCCn1nc(C)c(/C=N\NC(=O)c2cc(C)oc2C)c1C	nt	nt	nt	nt	0.64
COc1ccc(N(CC(=O)O)S(=O)(=O)c2c(C)n[nH]c2C)cc1	1.1	-12	-14	1.1	0.24
CC(=O)Nc1ccc(-c2nnc(SCC(=O)Nc3ccc4c(c3)oc3ccccc34)n2C)cc1	0.3	47	69*	0.5	0.16
O=C(c1ccccc1Oc1nnnn1-c1ccccc1)N1CCOCC1	1.1	-5	-9	1.1	0.18
Cc1cc(NC(=O)c2ccccc2F)n(-c2nc3ccccc3[nH]2)n1	0.7	24	28	0.8	-2.1
Cc1ccc2c(CN3CCN(S(=O)(=O)c4ccc5c(c4)OCCO5)CC3)cc(=O)oc2c1C	0.3	71*	70*	0.3	-1.9
Cn1c(CCNC(=O)c2ccccc2)nc2cc(NC(=O)C3CCCCC3)ccc21	0.8	10	20	0.9	0.29
CCOc1ccc(CNc2ccc3c(c2)ncn3C)cc1	0.9	45	12	0.5	-0.22
COc1ccc(C)cc1NC(=O)CSc1nnc(COc2ccc(C)cc2)n1Cc1ccco1	0.9	6	10	0.9	-1

Screens deposited in PubChem by Sanford-Burnham Center for Chemical Genomics.
